# Measured values: PubChem BioAssay AID463173 (ICCB-Longwood Screening Facility, Harvard Medical School, 2010)
# Out of some 52,000 compounds screened, about 4,300 (8.3%) were called active. Only a selection was taken, and actives are over-represented in it overall. A number with no mark means an inactive call. No stated cut-off is given here; in the data, active means survival mostly below about 52% (no sharp cut-off); inactive means mostly above about 56%.
# Test system: DeltatarO mutant
# Assay: growth inhibition of S. aureus wild type versus tarO mutant, primary screen, teichoic acid synthesis inhibitors, RN4220, OD600 (AID 463173)
# Conditions: OD600, 18 h, active compounds read low, screened at 18.75 µg/mL (by protocol)
row,Compound,survival
1,Cc1ccc2c(c1)N(CCC(=O)NCc1ccccc1Cl)C(=O)CO2,40% (active)
2,Cc1ccc(C(=O)NCC(c2ccco2)S(=O)(=O)c2cccs2)cc1C (centres undefined),102%
3,CCOc1ccc(NC(=O)CSc2oc(-c3ccc(F)cc3)nc2S(=O)(=O)c2ccc(C)cc2)cc1,63%
4,c1ccc(NCc2ccncc2)cc1,83%
5,CC(C)(C)C1CCc2c(sc(NC(=O)c3ccc(Cl)cc3)c2C(=O)NCc2ccco2)C1 (centres undefined),86%
6,Cc1cccc(NC(=O)CSc2nnc(N)s2)c1,149%
7,Cc1ccc(-n2nc(CO)c(C(=O)NC(C)c3ccccc3)n2)cc1C (centres undefined),41% (active)
8,Cc1cccc(N2CCN(Cc3nnc(-c4cccc(Br)c4)o3)CC2)c1C,72%
9,CCC(=O)N1CCc2cc(S(=O)(=O)NCCC(=O)NC(C)c3ccccc3)ccc21 (centres undefined),85%
10,Cc1cc(C)c(NC(=O)c2nc3ccccc3nc2N2CCCCC2)c(C)c1,90%
11,Cc1cc(NC(=O)C2CCC(CNS(=O)(=O)c3ccc(Br)s3)CC2)ccc1Br (centres undefined),93%
12,CCC1CN(S(=O)(=O)c2cc(-c3cc(C)no3)ccc2OC)c2cc(Cl)ccc2O1 (centres undefined),62%
13,Cc1ccc(C)c(NC(=O)c2cc(S(=O)(=O)NCc3ccccc3)ccc2F)c1,71%
14,Cc1ccccc1NC(=O)c1sc2nc(-c3ccncc3)ccc2c1N,39%
15,CCCCn1c(=NC(=O)c2cc3ccccc3o2)c(C(=O)OCC)cc2c(=O)n3ccccc3nc21,107%
16,Cc1ccc2c(c1)c(=O)c(S(=O)(=O)c1ccc(F)cc1)cn2CC(=O)Nc1ccc2c(c1)OCO2,70%
17,COCCNC(=O)CN1C(=O)c2cccnc2Oc2ccc(Cl)cc21,85%
18,CC1(C)C(=O)N(CC(=O)Nc2ccc(Br)cc2F)c2ccccc21,89%
19,Cc1ccc(-n2nc3ccc(NC(=O)c4oc5ccccc5c4C)cc3n2)cc1,31% (active)
20,O=C(NCC12CC3CC(CC(C3)C1)C2)c1cc2nc(-c3ccccc3)cc(C(F)(F)F)n2n1,-4% (active)
21,Cc1ccc(CNC(=O)c2ccc(CS(=O)(=O)Cc3ccc(F)cc3)o2)cc1,77%

row,Compound,survival
1,CCOC(=O)CNc1nnc(SCC(=O)OCC)[nH]c1=O,71%
2,CC(C)Oc1ccc(CNC(=O)c2ccc(CS(=O)Cc3ccccc3Cl)o2)cc1 (centres undefined),109%
3,COc1ccc(CNC(=O)CN(c2cc(C)cc(C)c2)S(=O)(=O)c2c(C)[nH]c(=O)[nH]c2=O)cc1,86%
4,Cc1ccc(NS(=O)(=O)c2ccc3nc(-c4ccccc4)[nH]c3c2)cc1Cl,6% (active)
5,CCN1c2ccccc2-c2nc(SCC(=O)Nc3cccc(C)c3C)ncc2S1(=O)=O,101%
6,COc1cc(Cl)ccc1OC(=O)c1cn(-c2ccccc2OC)c(=O)c2ccccc12,58%
7,CCOC(=O)c1ccc(N2C(=O)c3[nH]nc(-c4ccccc4)c3C2c2cccs2)cc1 (centres undefined),123%
8,CCCCC(=O)Nc1cc2nn(-c3ccc(OCC)cc3)nc2cc1C,70%
9,COc1ccc(Cl)cc1NC(=O)N1CCC(CN2CCCCCC2)CC1,79%
10,Cc1ccc(-n2ncc(C(=O)N3CCN(c4ccccn4)CC3)c2C2CCN(C(=O)OC(C)(C)C)CC2)cc1C,72%
11,COc1ccccc1CNC(=O)NCc1noc2ccc(C)cc12,56%
12,CCN(CC)c1ncccc1C(=O)NCc1cccs1,81%
13,COc1ccc(CNC(=O)c2ccc(Cn3c(=O)c4cccn4c4cccnc43)cc2)c(OC)c1,58% (active)
14,COc1ccc(C(=O)Nc2cccc(-c3cn4ccsc4n3)c2)cc1OC,92%
15,Cc1ccccc1CN1C(=O)c2ccccc2Sc2ccc(C(=O)NC3CCCCC3)cc21,71%
16,Cc1ccc(OCC(=O)Nc2nonc2-c2ccc(Br)cc2)cc1,75%
17,CCc1ccc(S(=O)(=O)Nc2cc(-c3cn4ccccc4n3)ccc2C)cc1,74%
18,Cc1cccc(N2CCN(C(c3ccccc3)c3nnc(-c4ccccc4F)o3)CC2)c1C (centres undefined),58%
19,O=C(CN1C(=O)CSc2ccc(S(=O)(=O)N3CCCC3)cc21)NCc1ccccc1Cl,87%
20,COc1cc(CNCCSc2nnnn2C)ccc1OCc1ccccc1C,56%
21,CCc1nn(CCCC(=O)N2CCN(c3ccc(OC)cc3)CC2)c(=O)c2cc3occc3n12,87%

row,Compound,survival
1,OCCNc1nc(-c2cccnc2)nc2ccccc12,93%
2,CCC(NC(=O)Nc1cc(OC)ccc1OC)c1c(-n2cccc2)sc2c1CCN(CC)C2 (centres undefined),88%
3,O=C(CSc1oc(-c2ccco2)nc1S(=O)(=O)c1ccc(Cl)cc1)c1ccc(Cl)cc1,80%
4,O=C(Nc1ccccc1C(F)(F)F)N1CCOc2ccc(Cl)cc21,46%
5,Cc1ccc(-c2nc3cc(Cl)ccc3o2)cc1NC(=O)c1cc2ccccc2o1,43% (active)
6,CCOc1c(CC2C(=O)Nc3ccc(Br)cc32)cccc1OC (centres undefined),102%
7,CCOc1ccc2nc(NCCNC(=O)NCc3ccccc3)c(C#N)cc2c1,98%
8,CCCCN(C)CC(O)Cn1cc(/C=C/C(=O)c2ccc(Br)cc2)c2ccccc21 (centres undefined),0% (active)
9,Cc1ccc(N2CCN(C(=O)c3ccc4c(Cl)c5c(nc4c3)CCCC5)CC2)c(C)c1,88%
10,CCOc1cc(C2c3c(oc4ccccc4c3=O)C(=O)N2Cc2ccc3c(c2)OCO3)ccc1O (centres undefined),81%
11,CCOC(=O)c1ccc2c(c1)N(CC#N)C(=O)C(C)(C)O2,94%
12,O=C(NCCCN1CCOCC1)C1CC(c2ccccc2O)=NO1 (centres undefined),97%
13,CCOc1ccccc1NC(=O)c1cc2ccc3cccnc3c2[nH]1,37% (active)
14,CCOc1ccccc1NC(=O)COc1ccc(S(=O)(=O)NC2CCCCC2)cc1,48% (active)
15,COc1ccccc1CNC(=O)c1sc2nc3n(c(=O)c2c1C)CCC3,103%
16,COc1ccc(NC(=O)CCNS(=O)(=O)c2ccc3c(c2)CCCC(=O)N3)cc1,101%
17,CCC1CCCCN1C(=O)CCS(=O)(=O)c1cc2c(cc1C)NC(=O)CO2 (centres undefined),81%
18,O=C(CN1CCSc2ccccc21)N1CCCCC1,78%
19,COC(=O)c1sc(-c2ccccc2)cc1NC(=O)Nc1ccc(Cl)cc1,11% (active)
20,CCC(Cn1nnc2ccccc2c1=O)NC(=O)Nc1cccc(Cl)c1 (centres undefined),39% (active)
21,C=Cc1ccc(Cn2c(C(=O)O)c(CNCc3ccccc3)c3ccc(C)cc32)cc1,120%

row,Compound,survival
1,COc1ccc(-n2ncc(C(=O)NCCCN3CCCCC3)c2C2CCN(C(=O)OC(C)(C)C)CC2)cc1,73%
2,O=C(CN1C(=O)C2CCCCN2c2ccc(C(=O)N3CCCC3)cc21)NCc1cccc(Cl)c1 (centres undefined),68%
3,Cc1c(Cl)cccc1-c1ccc(C(=O)Nc2ccc(F)cc2)o1,1% (active)
4,COc1ccc(-c2cc(C(F)(F)F)nc(SCCC(=O)Nc3ccc(NC(C)=O)cc3)n2)cc1,61%
5,O=C(NCc1ccc(F)cc1)c1ccc2oc(=O)n(Cc3ccccc3)c2c1,-2% (active)
6,O=C(c1ccccc1Cl)n1cc(Cl)cn1,95%
7,CCN(CC)c1ccc(-c2nc(-c3ccncc3)no2)cc1[N+](=O)[O-],79%
8,Cc1ccc(Cl)cc1N1CCN(C(=O)CCn2c(=O)c3cccn3c3cccnc32)CC1,39% (active)
9,COc1ccc(-c2nc(SCC(=O)NCC3CCCO3)c(-c3ccc(C)cc3)[nH]2)cc1OC (centres undefined),66%
10,COc1ccc(N2CCN(C(=O)Cn3c(-c4cccs4)cc4ccccc43)CC2)cc1,80%
11,CC1CN(C(=O)C(C)Sc2nc(-c3ccccc3)cc(C(F)(F)F)n2)CC(C)O1 (centres undefined),78%
12,CCN(CC)c1nc(-c2ccccc2)nc2ccccc12,86%
13,CCOc1ccc(NC(=O)c2cc(S(=O)(=O)N3CCC(C)CC3)cn2C)cc1,112%
14,CC(=O)Nc1ccc2nc(NC(=O)c3cc4ccccc4o3)sc2c1,102%
15,COc1cccc2c1ncc1c(-c3ccc(C)cc3)nn(-c3cccc([N+](=O)[O-])c3)c12,87%
16,COc1ccc(Cn2ccn(Cc3cccc(Cl)c3)c(=O)c2=O)cc1,112%
17,CCN1C(=O)C2(C(C#N)=C(N)SC(N)=C2C#N)c2ccccc21,2% (active)
18,CCOc1ccc2nc(N3CCCC(C(=O)NCc4ccc(C)cc4)C3)sc2c1 (centres undefined),71%
19,Brc1ccc(-c2csc(NN=C3CCCC3)n2)cc1,102%
20,CC1CCCCN1CCCNC(=O)c1cc(Sc2ccc(Cl)cc2)nc2ccccc12 (centres undefined),94%
21,O=C(NC12CCC(O)C(SC1)/C2=N/O)c1ccccc1 (centres undefined),98%
